# Screens as filed in PubChem.
# UBC13 inh: human UBC13 polyubiquitination inhibition; UBC13 polyubiquitin chain formation, TR-FRET; P61088; 330,000 compounds, 0.47% hits; inhibition, % at 20 µM; in the data active = inhibition above about 45%, passing the limit was not always enough; inconclusive = no clear call, values can overlap the other calls
# Target sequence (P61088 whole entry, looked up): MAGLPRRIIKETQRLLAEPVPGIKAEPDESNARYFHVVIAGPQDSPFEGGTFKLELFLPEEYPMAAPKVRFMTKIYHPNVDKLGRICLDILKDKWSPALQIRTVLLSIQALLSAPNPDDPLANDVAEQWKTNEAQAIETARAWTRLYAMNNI
# GRIN3A LBD mod: NR3A (human) ligand-binding domain modulation. NR3A LBD differential scanning fluorimetry, Tm shift; 0% = protein alone, 100% = glycine-bound protein. Tm shift relative to glycine control, % at 25 µM. 340,000 compounds, 2.5% hits. AID 1259313;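 active = melting temperature shift of at least 10% of the positive control shift, at one fixed dose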
# Yeast superoxide: caloric restriction mimetics inhibiting age-related superoxide in yeast. S. cerevisiae aged cells, superoxide DHE fluorescence; stronger effect = lower value. superoxide response (% of plate mean), % at 10 µM. 330,000 compounds, 0.18% hits;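 active = superoxide response under a set limit, about three screen SD below normal, cut at about 65% in these data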;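 note: yeast aged for seven days with compound at 30 °C before DHE staining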
# NALP1 inh: NALP1 inhibition; S. cerevisiae NALP1/ASC/caspase-1 growth, X-gal OD620, 72 h; inhibition, % at 10 µM; 280,000 compounds, 0.61% hits; AID 2071; in the data active = inhibition mostly above about 24%, no sharp cut-off; inactive = mostly below about 32%
# dFosB activator: mouse delta FosB homodimer activation; purified delta FosB, TAMRA-CDK5 oligo fluorescence polarization; percent of positive-control signal above neutral wells; activation, % at 25 µM; 340,000 compounds, 0.99% hits; P13346; AID 493131;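 active = mean activation above about 17%, with every replicate also reaching it, limit read from the data, passing the limit was not always enough; inconclusive = only one of the two conditions met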
# Target sequence (P13346 whole entry, looked up): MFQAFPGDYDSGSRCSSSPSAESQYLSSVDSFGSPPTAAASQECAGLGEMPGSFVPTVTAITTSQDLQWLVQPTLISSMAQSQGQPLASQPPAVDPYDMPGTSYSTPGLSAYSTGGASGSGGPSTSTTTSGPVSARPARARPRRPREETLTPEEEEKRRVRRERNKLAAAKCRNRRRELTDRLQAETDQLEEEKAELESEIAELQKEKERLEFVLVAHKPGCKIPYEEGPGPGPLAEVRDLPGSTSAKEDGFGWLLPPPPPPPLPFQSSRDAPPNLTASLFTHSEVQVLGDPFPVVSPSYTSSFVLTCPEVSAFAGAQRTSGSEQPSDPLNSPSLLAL
# A number is an active result; n = inactive; u = inconclusive; x = no result given. An excerpt weighted towards active compounds, which were near 4.3% of everything screened.
SMILES,UBC13 inh,GRIN3A LBD mod,Yeast superoxide,NALP1 inh,dFosB activator
CC(=O)Nc1ccc(S(=O)(=O)NCCC(=O)OCC(=O)NCc2ccccc2)cc1,n,n,n,x,n
O=C(C[C@H]1C/C=C\CC[C@@H](Cc2ccc(F)cc2)C(=O)O[C@H](c2ccccc2)CNC1=O)N[C@H](CO)Cc1ccccc1,n,n,n,x,n
CC(C)Oc1ccc(S(=O)(=O)N2CCOCC2)cc1NC(=O)Cc1cccs1,n,n,n,x,n
COc1cc(NC(=O)c2cc(-c3cccnc3)nc3ccc(C)cc23)c(OC)cc1Cl,x,x,n,n,x
O=C(Nc1ccc2oc(=O)ccc2c1)c1ccc(-c2cccc([N+](=O)[O-])c2)o1,n,35.3,n,n,x
Fc1ccc(Nc2ccnc(Nc3ccc(F)cc3)n2)cc1,n,55.4,n,84.3,u
COCCNC(=S)N(CCc1c(C)[nH]c2ccc(F)cc12)Cc1cccnc1,n,13,n,n,n
Cc1cc(NC2CCCCC2)nc(NCc2ccccc2)n1,n,n,n,62.1,n
O=C(O)c1ccccc1N/N=C/c1c(Sc2nnnn2-c2ccccc2)nc2ccccn2c1=O,n,12,n,n,n
O=C(CSc1nc2[nH]c(=O)cc(O)c2s1)Nc1ccc(Cl)c(C(F)(F)F)c1,n,12,n,x,n
CCc1cccc(NC(=O)CCS(=O)(=O)c2cc3c(cc2C)NC(=O)CO3)c1,n,n,n,n,n
O=[N+]([O-])c1ccc(S(=O)(=O)Nc2cccc(-c3ccc(N4CCOCC4)nn3)c2)cc1,n,72,n,x,n
CCc1ccc2[nH]c(=O)c(CN(Cc3ccco3)C(=S)NCC3CCCO3)cc2c1 (stereo not given),n,n,n,38.0,n
Cc1cc(C(N)=O)c2cc(Br)ccc2n1,n,12.7,n,n,n
C[C@H](CO)N1C[C@H](C)[C@@H](CN(C)C(=O)Nc2ccc3c(c2)OCO3)Oc2ccc(NC(=O)Nc3ccc(C(F)(F)F)cc3)cc2C1=O,n,11,n,x,n
COc1ccc(C(=O)N(Cc2ccccc2)c2cccc(C)c2)c(OC)c1OC,n,n,n,n,n
COc1ccc(C(=O)Nc2ccc(-c3cn4ccsc4n3)cc2)cc1S(=O)(=O)N1CCOCC1,n,27,n,n,n
N=C1/C(=C\c2ccc(-c3cccc(Cl)c3)o2)C(=O)N=C2SC=C(c3ccccc3)N12,n,13.0,n,n,n
Cc1cc(C(=O)N2CC=C(c3ccccc3)CC2)c2ccccc2n1,n,n,n,x,n
CCOC(=O)/C(=N\Nc1ccccc1)c1csc(Nc2ccc(C)cc2)n1,n,25,n,n,n
Cc1cc(C)nc(NS(=O)(=O)c2ccc(NC(=O)c3ccc(S(=O)(=O)N(C)C)cc3)cc2)n1,n,n,n,n,n
CCn1nc(C)c(CN2CCc3c([nH]c4ccccc34)C2c2ccc(F)c(OC)c2)c1C (stereo not given),n,n,n,n,n
Cc1cc(NC(=O)C(C)Sc2nnc(NCc3ccco3)s2)no1 (stereo not given),n,n,n,x,n
O=C(Nc1cccc(C(F)(F)F)c1)Oc1ccc(Cl)c2cccnc12,x,x,n,48.2,n
CSCC[C@@H](C(=O)O)N1Cc2ccccc2C1=O,n,n,n,39,n
SMILES,UBC13 inh,GRIN3A LBD mod,Yeast superoxide,NALP1 inh,dFosB activator
CSc1ccc(NC(=O)Nc2ccc(C(=O)NCC(=O)O)cc2)cc1,n,15,n,n,n
C=C(CN(C)C)C(=O)c1cc(C)ccc1C,x,11.2,x,x,n
COc1ccc(NC(=O)NNC(=O)COc2ccc3cc(Br)ccc3c2)cc1,n,n,n,n,n
OCC#CCSc1nnc(-c2ccncc2)o1,n,n,n,31.4,n
C/C(=N\OC(=O)c1cccc(C(F)(F)F)c1)c1sc(-c2ccccc2)nc1C,n,n,n,n,n
O=C(Nc1ccc(S(=O)(=O)N2CCOCC2)cc1)c1cc(-c2cc(Cl)ccc2O)n[nH]1,n,36,n,n,n
CN(c1ccccc1)S(=O)(=O)c1cccc(C(=O)OCC(=O)NCc2ccc3c(c2)OCO3)c1,n,13,n,n,n
Cn1ncc(Br)c1C(=O)N/N=C/c1cccc(OC2CSC2)c1,n,n,n,n,n
Cc1ccc(S(=O)(=O)N(C)c2ccc3sc(C)nc3c2)cc1,n,n,n,n,n
CCOC(=O)N1CCN(C(=O)CN2C(=O)COc3ccc(C(C)(C)C)cc32)CC1,n,n,n,26.4,n
O=C(CCc1ccccc1)NC(NC(=S)Nc1cccc(Cl)c1)C(Cl)(Cl)Cl (stereo not given),n,37.8,n,n,n
CCN(Cc1ccccc1)c1ccc(/C=N/NS(=O)(=O)c2cccc([N+](=O)[O-])c2)cc1,n,10.4,n,n,n
COc1ccc(C(=O)O/N=C(\N)c2ccncc2)cc1OC,n,n,n,n,n
CCOC(=O)c1cc(-c2ccc(N)cc2)sc1N,n,n,n,n,n
CCOC(=O)N1CCC(N2C(=O)c3ccc(C(=O)Nc4ccc(OC)c(OC)c4)cc3C2=O)CC1,n,n,n,n,n
CN(C)c1ccc(NS(=O)(=O)c2cc3c4c(c2)CC(=O)N4CCC3)cc1,n,n,n,n,n
CC(Oc1ccccc1F)C(=O)NNC(=O)CC(C)c1ccccc1 (stereo not given),n,n,n,x,n
Cc1ccc(S(=O)(=O)NC(=O)N(CCC#N)Cc2ccccc2)cc1,n,n,n,n,n
Nc1ccc2nc(SCC(=O)Nc3ccc(N4CCOCC4)c(Cl)c3)sc2c1,n,18.3,n,n,n
O=C(Nc1ccc(Cl)c(Cl)c1)c1ccc(Cn2cc(Cl)cn2)cc1,x,24.0,x,n,n
O=C(COc1coc(CN2CCc3ccccc3C2)cc1=O)Nc1ccccc1F,n,n,n,x,n
CC(Sc1ccccc1)C(=O)NNC(=O)c1csc(N2CCOCC2)n1 (stereo not given),n,n,n,x,n
Nc1c(N=Nc2ccccc2F)c(=O)[nH]n1-c1ccccc1,n,12,n,n,n
COc1cccc(C(=O)O/N=C(\N)Cc2ccc(Cl)cc2)c1,n,n,n,77.3,n
COCC(C)NC(=O)C1CC(c2cccc(Br)c2)=NO1 (stereo not given),n,n,n,n,n
SMILES,UBC13 inh,GRIN3A LBD mod,Yeast superoxide,NALP1 inh,dFosB activator
Cc1ccc(C(CNC(=O)c2ccco2)N2CCN(C)CC2)cc1 (stereo not given),n,n,n,x,n
CSCC[C@H](NC(=O)Cc1c(C)c2cc3c4c(oc3cc2oc1=O)CCCC4)C(=O)O,n,n,n,n,n
C[C@@H]1CN([C@@H](C)CO)C(=O)Cc2cc(NC(=O)Nc3cccc4ccccc34)ccc2O[C@@H]1CN(C)S(C)(=O)=O,n,n,n,x,n
C=CCN(C(=O)Nc1ccc(F)cc1)C1CC(=O)N(c2ccc(OC)cc2)C1=O (stereo not given),n,n,n,x,n
CCOC(=O)CNCCC(=O)c1ccc(Br)cc1,n,22,n,n,n
O=C(NNC(=O)c1ccccc1O)c1ccc(Cl)c(S(=O)(=O)N2CCc3ccccc32)c1,n,n,n,x,n
CCC(C)[C@H](NC(=O)[C@@H]1CSC2c3ccccc3C(=O)N21)C(=O)NCc1ccco1 (stereo not given in full),n,n,n,n,n
CSc1cccc(NC(=O)/C=C/c2cccc(Cl)c2)c1,n,67,n,n,n
